# Measured values reported in the supplement of paper PMC11732987, “Enantioselective OTUD7B fragment discovery through chemoproteomics screening and high-throughput optimisation” (Communications Chemistry, 2025).
# Unmarked numbers belong to inactive results.
# How the values were obtained:
# Experiment in all cases: log2 ratio of Biotin-Ahx-Ub-VS probe labelling (fragment/DMSO); higher = less target engagement (more negative = stronger competition), active = hit call of the paper (q ≤ 0.05, log2 ratio ≤ -1)
# Conditions in all cases: compound concentration: 200 uM; treatment time: 3 h
# [1] = biological target: T1, ALG13 (UniProt Q9NP73)
# T1 sequence (whole entry): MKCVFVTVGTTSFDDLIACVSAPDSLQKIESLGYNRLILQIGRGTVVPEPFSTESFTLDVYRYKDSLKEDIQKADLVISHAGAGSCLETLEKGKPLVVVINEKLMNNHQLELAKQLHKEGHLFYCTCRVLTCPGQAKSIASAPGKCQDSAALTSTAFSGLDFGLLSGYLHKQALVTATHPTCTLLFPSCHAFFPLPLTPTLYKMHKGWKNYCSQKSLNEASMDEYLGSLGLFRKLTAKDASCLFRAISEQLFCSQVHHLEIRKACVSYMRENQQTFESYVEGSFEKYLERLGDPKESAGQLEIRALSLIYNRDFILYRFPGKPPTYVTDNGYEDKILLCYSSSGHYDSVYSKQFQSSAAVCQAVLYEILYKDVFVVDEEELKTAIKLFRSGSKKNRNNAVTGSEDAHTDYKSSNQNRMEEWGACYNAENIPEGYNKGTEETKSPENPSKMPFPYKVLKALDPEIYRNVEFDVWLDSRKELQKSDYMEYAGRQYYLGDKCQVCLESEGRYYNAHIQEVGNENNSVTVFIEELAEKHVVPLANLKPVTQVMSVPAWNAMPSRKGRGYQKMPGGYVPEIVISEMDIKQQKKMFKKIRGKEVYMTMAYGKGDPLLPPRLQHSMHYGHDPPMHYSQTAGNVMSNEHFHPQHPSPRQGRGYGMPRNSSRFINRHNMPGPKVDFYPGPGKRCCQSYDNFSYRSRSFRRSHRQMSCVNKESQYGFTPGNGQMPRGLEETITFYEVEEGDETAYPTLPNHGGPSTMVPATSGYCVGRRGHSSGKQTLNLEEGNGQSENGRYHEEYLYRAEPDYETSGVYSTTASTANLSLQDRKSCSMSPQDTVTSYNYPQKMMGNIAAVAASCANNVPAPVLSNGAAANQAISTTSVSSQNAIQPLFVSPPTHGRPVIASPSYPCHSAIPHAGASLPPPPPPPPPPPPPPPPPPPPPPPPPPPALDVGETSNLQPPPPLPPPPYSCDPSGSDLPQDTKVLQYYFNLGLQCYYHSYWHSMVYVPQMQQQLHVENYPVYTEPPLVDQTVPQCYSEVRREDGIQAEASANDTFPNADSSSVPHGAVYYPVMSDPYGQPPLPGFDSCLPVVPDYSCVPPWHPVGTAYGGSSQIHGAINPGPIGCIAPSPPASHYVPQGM
# Method in brief: (§1)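 Fragment (200 µM) or vehicle was incubated for 3 h with triplicate HEK293T lysate samples of 495 µg, which were then treated with Biotin-Ahx-Ub-VS at 0.5 µM final for 1 h. Labelled DUBs were enriched on NeutrAvidin, digested with LysC and trypsin, and analysed by diaPASEF LC-MS/MS. Values are average log2 fragment/vehicle ratios from an unpaired t-test on global-median-normalised Spectronaut label-free quantities, using proteins with ≥2 unique peptides.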
# [2] = biological target: ATXN3 (UniProt P54252)
# Method in brief: as §1
# [3] = biological target: T2, BAP1 (UniProt Q92560)
# T2 sequence (whole entry): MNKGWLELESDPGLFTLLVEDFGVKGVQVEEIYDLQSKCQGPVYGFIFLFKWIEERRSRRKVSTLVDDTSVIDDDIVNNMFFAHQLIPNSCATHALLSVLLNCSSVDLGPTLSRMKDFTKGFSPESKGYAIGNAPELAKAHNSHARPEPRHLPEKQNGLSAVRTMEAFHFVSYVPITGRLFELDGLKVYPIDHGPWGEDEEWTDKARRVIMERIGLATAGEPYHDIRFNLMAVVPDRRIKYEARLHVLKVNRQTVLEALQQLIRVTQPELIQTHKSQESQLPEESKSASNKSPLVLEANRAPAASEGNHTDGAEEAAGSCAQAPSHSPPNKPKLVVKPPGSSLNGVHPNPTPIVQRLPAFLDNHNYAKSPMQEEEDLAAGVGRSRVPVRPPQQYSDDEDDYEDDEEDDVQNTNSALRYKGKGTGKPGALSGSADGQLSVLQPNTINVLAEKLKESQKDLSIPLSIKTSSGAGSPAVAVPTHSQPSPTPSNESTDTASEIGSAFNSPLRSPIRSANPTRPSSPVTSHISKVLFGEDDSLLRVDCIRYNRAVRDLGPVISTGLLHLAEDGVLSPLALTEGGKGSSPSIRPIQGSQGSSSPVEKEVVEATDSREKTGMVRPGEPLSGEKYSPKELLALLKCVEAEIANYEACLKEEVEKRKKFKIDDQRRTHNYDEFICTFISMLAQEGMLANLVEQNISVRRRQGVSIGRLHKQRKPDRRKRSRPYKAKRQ
# Method in brief: as §1
# [4] = biological target: EIF3F (UniProt O00303)
# Method in brief: as §1
# [5] = biological target: EIF3H (UniProt O15372)
# Method in brief: as §1
# [6] = biological target: T3, FAM105A (UniProt Q9NUU6)
# T3 sequence (whole entry): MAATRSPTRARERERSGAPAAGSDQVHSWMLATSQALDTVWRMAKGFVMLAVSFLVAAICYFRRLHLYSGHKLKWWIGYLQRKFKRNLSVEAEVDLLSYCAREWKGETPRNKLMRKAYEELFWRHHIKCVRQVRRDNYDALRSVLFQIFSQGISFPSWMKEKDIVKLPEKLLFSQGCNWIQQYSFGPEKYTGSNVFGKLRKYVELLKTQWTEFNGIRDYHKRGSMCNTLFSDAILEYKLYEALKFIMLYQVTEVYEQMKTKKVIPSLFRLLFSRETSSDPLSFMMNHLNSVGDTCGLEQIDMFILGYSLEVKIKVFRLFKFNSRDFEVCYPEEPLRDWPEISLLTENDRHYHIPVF
# Method in brief: as §1
# [7] = biological target: OTUB1 (UniProt Q96FW1)
# Method in brief: as §1
# [8] = biological target: T4, OTUD4 (UniProt Q01804)
# T4 sequence (whole entry): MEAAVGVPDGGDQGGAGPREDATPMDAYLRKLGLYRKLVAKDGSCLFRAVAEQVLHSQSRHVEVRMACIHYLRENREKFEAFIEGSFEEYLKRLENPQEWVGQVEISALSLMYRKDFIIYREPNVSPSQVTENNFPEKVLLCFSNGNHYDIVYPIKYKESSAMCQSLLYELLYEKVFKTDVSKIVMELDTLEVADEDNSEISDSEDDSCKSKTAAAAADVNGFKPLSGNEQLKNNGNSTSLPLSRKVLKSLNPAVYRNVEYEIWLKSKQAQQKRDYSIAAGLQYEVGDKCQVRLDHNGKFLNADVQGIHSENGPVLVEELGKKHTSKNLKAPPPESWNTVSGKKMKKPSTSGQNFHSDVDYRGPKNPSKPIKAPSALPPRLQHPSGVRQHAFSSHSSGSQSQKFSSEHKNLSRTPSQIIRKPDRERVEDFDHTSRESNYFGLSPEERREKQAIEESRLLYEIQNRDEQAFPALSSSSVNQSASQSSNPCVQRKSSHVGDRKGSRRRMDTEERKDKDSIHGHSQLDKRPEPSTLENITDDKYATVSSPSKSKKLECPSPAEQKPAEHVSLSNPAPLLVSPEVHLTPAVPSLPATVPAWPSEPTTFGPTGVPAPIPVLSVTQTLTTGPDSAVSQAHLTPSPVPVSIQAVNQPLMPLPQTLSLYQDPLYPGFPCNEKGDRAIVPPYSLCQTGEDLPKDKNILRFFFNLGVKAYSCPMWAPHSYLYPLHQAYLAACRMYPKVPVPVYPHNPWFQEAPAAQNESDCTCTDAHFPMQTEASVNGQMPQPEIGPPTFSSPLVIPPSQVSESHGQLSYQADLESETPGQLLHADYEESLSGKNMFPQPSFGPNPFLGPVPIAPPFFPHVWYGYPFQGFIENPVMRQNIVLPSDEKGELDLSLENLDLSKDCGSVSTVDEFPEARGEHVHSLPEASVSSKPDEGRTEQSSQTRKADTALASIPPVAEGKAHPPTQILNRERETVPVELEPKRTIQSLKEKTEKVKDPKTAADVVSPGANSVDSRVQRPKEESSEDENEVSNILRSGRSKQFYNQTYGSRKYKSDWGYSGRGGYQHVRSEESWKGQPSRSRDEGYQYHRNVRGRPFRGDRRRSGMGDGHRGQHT
# Method in brief: as §1
# [9] = biological target: T5, OTUD5 (UniProt Q96G74)
# T5 sequence (whole entry): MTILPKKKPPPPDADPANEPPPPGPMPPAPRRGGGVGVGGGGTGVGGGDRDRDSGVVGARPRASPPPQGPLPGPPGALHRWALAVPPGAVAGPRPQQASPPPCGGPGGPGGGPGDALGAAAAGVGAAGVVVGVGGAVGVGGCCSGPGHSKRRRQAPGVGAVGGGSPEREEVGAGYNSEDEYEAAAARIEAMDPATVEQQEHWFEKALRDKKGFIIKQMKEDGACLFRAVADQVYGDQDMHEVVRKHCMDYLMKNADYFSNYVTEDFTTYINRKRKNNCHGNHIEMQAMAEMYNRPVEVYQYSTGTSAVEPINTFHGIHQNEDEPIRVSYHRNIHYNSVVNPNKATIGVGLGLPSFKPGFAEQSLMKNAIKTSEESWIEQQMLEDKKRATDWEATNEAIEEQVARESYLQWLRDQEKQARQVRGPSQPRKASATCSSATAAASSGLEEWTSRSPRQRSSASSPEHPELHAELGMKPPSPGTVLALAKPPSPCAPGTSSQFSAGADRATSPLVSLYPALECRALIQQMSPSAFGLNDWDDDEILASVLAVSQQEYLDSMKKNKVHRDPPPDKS
# Method in brief: as §1
# EIF3F, sequence (O00303 whole entry): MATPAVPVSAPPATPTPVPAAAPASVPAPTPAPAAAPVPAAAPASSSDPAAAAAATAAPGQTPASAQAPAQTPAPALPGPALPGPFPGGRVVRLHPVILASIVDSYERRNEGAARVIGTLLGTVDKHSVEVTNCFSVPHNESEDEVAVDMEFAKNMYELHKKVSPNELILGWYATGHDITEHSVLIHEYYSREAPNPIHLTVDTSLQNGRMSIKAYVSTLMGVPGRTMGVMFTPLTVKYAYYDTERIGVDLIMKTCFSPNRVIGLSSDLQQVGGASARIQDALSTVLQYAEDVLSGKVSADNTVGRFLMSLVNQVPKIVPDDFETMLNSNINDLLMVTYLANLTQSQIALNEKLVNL
# OTUB1, sequence (Q96FW1 whole entry): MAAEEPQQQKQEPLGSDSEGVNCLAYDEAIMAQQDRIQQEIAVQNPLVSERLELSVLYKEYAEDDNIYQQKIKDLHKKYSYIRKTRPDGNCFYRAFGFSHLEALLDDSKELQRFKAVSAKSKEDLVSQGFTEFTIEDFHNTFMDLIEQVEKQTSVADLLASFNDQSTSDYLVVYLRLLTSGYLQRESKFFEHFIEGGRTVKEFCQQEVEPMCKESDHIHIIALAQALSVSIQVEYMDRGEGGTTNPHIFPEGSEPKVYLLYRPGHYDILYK
# EIF3H, sequence (O15372 whole entry): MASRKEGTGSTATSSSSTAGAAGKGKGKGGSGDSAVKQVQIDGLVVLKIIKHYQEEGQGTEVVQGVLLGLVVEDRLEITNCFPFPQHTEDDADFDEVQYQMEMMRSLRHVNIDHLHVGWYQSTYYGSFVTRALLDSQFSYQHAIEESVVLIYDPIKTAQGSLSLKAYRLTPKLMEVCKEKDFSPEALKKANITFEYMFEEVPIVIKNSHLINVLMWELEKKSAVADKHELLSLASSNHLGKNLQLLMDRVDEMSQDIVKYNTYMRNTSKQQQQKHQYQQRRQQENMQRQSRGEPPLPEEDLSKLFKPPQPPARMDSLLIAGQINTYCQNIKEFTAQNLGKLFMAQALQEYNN
# ATXN3, sequence (P54252 whole entry): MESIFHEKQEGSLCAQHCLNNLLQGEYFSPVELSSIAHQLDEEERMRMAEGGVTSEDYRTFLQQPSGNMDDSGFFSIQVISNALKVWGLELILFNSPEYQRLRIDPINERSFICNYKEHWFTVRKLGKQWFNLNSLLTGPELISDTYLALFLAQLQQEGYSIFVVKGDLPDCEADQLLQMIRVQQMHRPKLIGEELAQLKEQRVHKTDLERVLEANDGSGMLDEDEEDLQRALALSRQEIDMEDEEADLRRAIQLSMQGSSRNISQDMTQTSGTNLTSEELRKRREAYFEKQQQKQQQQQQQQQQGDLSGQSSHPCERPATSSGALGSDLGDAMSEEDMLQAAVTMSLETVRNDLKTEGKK
smiles,measurement,setting,value
COCC[C@@H](NC(=O)CCl)c1ccccc1,log2 ratio of Biotin-Ahx-Ub-VS probe labelling,[1],-0.555
same,log2 ratio of Biotin-Ahx-Ub-VS probe labelling,[2],-0.208
same,log2 ratio of Biotin-Ahx-Ub-VS probe labelling,[3],-1.89 (active)
same,log2 ratio of Biotin-Ahx-Ub-VS probe labelling,[4],-0.137
same,log2 ratio of Biotin-Ahx-Ub-VS probe labelling,[5],-0.017
same,log2 ratio of Biotin-Ahx-Ub-VS probe labelling,[6],0.268
same,log2 ratio of Biotin-Ahx-Ub-VS probe labelling,[7],-0.131
same,log2 ratio of Biotin-Ahx-Ub-VS probe labelling,[8],-0.138
same,log2 ratio of Biotin-Ahx-Ub-VS probe labelling,[9],-0.197
